Only a selection was taken, and hits are over-represented in it overall.
Pf apPOL inh – Pf-apPOL DNA polymerase inhibition. Recombinant Pf-apPOL, molecular beacon fluorescence, 1.5 h. inhibition, % at 10 µM. hit rate 0.25% among 210,000
mHTT CaM bind – mHTT-calmodulin interaction abrogation; P42858; inhibition, % at 15 µM; hit rate 3.6% among 190,000; AlphaScreen His-mHTT/GST-CaM binding, luminescence;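 also: 0% = both proteins with DMSO and 100% = one protein alone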
Starred values were filed as active, the others as inactive; i = inactive; · = no result given; + = active, no number. Rule as the data show it: active = inhibition above about 50%; inactive = the rest.

SMILES | Pf apPOL inh | mHTT CaM bind
O=C1C(=O)N(Cc2ccccc2)c2ccc(Br)cc21 | 5 | 48
O=C1c2ccccc2-c2onc3c(Br)cc(O)c1c23 | -3 | 58*
C=CCNC(=O)c1nc(N2CCCCC2)c2c(C)c(C)n(-c3ccccc3)c2n1 | -5 | 89*
COc1cc([N+](=O)[O-])cc(C=Nc2cc(C(C)(C)C)cc(Cl)c2O)c1O | -2 | 10
CCSc1nnc2c(n1)OC(c1ccc(C)o1)Nc1ccccc1-2 (configuration not stated) | -1 | 1
CCCCCCN1C[C@@H](n2cc(C3CC3)nn2)[C@H](O)C[C@@H]1c1ccc(C)cc1 | 5 | 29
CCc1ccc(S(=O)(=O)N2CCC(CN3CCC(C)CC3)CC2)cc1 | -3 | -9
C=CCn1c(=N)n(CC(=O)c2ccc(-c3ccccc3)cc2)c2ccccc21 | -2 | 52*
COc1ccccc1N=Cc1cc(OC)c(OCc2ccccc2)cc1[N+](=O)[O-] | -12 | 95*
COc1cccc2c1NC(c1ccc(Cl)cc1)C1CC=CC21 (configuration not stated) | 2 | 59*
COc1cc(-c2nc(C=Nc3cccc(F)c3)c(O)o2)cc(OC)c1OC | -2 | 14
COc1c2ccoc2nc2c(OC)cccc12 | -1 | -3
Cc1ccc(N2C=C(C(=O)N3CCCCC3)S(=O)(=O)c3ccccc32)cc1C | 0 | 58*
CN1CCCN(Cc2ccccc2[N+](=O)[O-])CC1 | -6 | -11
O=C1NC(=O)/C(=C/c2ccc(-c3ccc(Cl)cc3)o2)N1 | 0 | -5
O=C(Nc1ccc2oc(-c3ccccc3Cl)nc2c1)c1ncn[nH]1 | 58* | 77*
CC(C)Cc1nc(SCC(=O)Nc2ccccc2)n[nH]1 | 2 | -4
O=C(O)c1cn(-c2ccccc2)nc1C12CC3CC(CC(C3)C1)C2 | 2 | -7
O=C(O)CSc1nnc2sc3ccccc3n12 | 5 | -10
O=C(O)c1ccoc1CN1CCCCC1 | 0 | 3
COc1cc(C(CCN2CCCC(C)C2)c2c(OC)cc(OC)c3c2OC(=O)CC3c2ccc(N(C)C)cc2)cc(OC)c1OC (configuration not stated) | 7 | 93*
COc1ccccc1N1CCN(C(=O)C2CC2)CC1 | -1 | -6
Fc1ccc2c(c1)[C@@H]1C=CC[C@@H]1[C@H](c1ccccc1Cl)N2 | · | -4
Cc1cccc(Nc2nccc(C3CCCN(C(=O)c4ccc(C#N)cc4)C3)n2)c1 (configuration not stated) | -5 | 14
COc1ccc(S(=O)(=O)N2CC(C)N(S(=O)(=O)c3ccc(OC)cc3)CC2C)cc1 (configuration not stated) | -9 | 0
SMILES | Pf apPOL inh | mHTT CaM bind
CCCNC(=O)C1CCN(c2nc3ccsc3c(=O)n2Cc2ccc(C)cc2)CC1 | -2 | 13
COc1ccccc1NCC(O)CC1C(C)=C(C)c2ccccc21 (configuration not stated) | 1 | 63*
O=S1(=O)N[C@H](Cc2ccccc2)COc2cc(N3CCCC3)ccc21 | 3 | 1
Cc1c(C)c2cc3c(-c4ccc(F)cc4)coc3cc2oc1=O | -3 | 1
N#CC1=C(N)Oc2n[nH]c(-c3ccc(F)cc3)c2C1c1cccc(F)c1 (configuration not stated) | -4 | 12
COc1cccc(Nc2ncc3c(n2)CCN(Cc2cc(OC)ccc2OC)C3)c1 | -6 | 35
O=C1OC(c2cccc([N+](=O)[O-])c2)=N/C1=C/c1ccc2c(c1)OCO2 | 5 | 10
COc1cc2c(C(=O)N3CCC(C(N)=O)CC3)cn(CC(C)C)c(=O)c2cc1OC | 6 | 3
COc1ccc(NCN2C(=O)S/C(=C\c3ccc(O)cc3)C2=O)cc1 | 2 | 22
CCc1ccc(NC(=O)C2CC(=O)N(CCc3c[nH]c4ccc(F)cc34)C2)cc1 (configuration not stated) | -2 | 57*
Cc1c(C)c2cc3c(-c4ccc(Cl)cc4)coc3cc2oc1=O | 91* | -1
COCCNC(=O)Cn1nc(-c2ccc(Cl)cc2)c2ccccc2c1=O | 76* | 1
CC(=O)N(C1=C(N(C)C)C(=O)c2ccccc2C1=O)c1cccc(Cl)c1 | -7 | 18
Cn1c(=O)c2c(nc(N3CCCC3)n2CC(O)CO)n(C)c1=O (configuration not stated) | -1 | 0
O=C1c2ccccc2C(=O)c2c1oc1c3c(ccc21)OCN(CCC1=CCCCC1)C3 | -1 | 79*
COc1ccc(-c2nnc(C)c(N3CCC(C)CC3)n2)cc1 | -2 | 8
COCC(=O)NCCc1ccc(OC)cc1 | -4 | -5
CCCN(CCO)Cc1c(Cl)cccc1Cl | 0 | -4
Cc1cc2c(cc1C)N[C@]1(C[C@H]3CCCC(=O)N4CC[C@@H](C1)[C@@H]34)C(=Nc1ccccc1C)N2 | -1 | 22
Cn1c(N2CCC(C(=O)Nc3ccc4c(c3)OCCO4)CC2)cc(=O)n(C)c1=O | 2 | 57*
Cc1ccc(-n2[nH]c(=O)c(C=c3c(C)c(C#N)c4nc5ccccc5n4c3=O)c2O)cc1C | -5 | 46
CC1=NN(c2ccccc2)C(=O)/C1=C/c1ccc2c(c1)OCO2 | 4 | 8
Cc1ccnc(NC(c2ccc(F)cc2)c2ccc3cccnc3c2O)c1 (configuration not stated) | 2 | 98*
N#CC1=C(N)Oc2n[nH]c(-c3ccccc3)c2C12C(=O)Nc1ccccc12 (configuration not stated) | -2 | 3
COc1cc([N+](=O)[O-])ccc1-c1ccc(C(=O)Nc2ccc(N3CCCCC3)cc2)o1 | -5 | 51*
SMILES | Pf apPOL inh | mHTT CaM bind
Cc1ccc(-n2c(SCc3ccccc3)nc3[nH]ncc3c2=O)cc1 | -17 | 20
CCSc1nnc2c(n1)OC(c1ccccn1)Nc1ccccc1-2 (configuration not stated) | 93* | 3
CCOC1=NN(c2ccc([N+](=O)[O-])cc2)C(=O)/C1=C/c1cccc(Cl)c1Cl | -15 | 65*
CCOc1ccc(C2OC(=O)Cc3cc(OCC)c(OCC)cc32)cc1OCC (configuration not stated) | 0 | 7
CC(C)(C)C1=CC(=Cc2cc(C(C)(C)C)c(O)c(C(C)(C)C)c2)C=C(C(C)(C)C)C1=O | · | 18
N#CC(C#N)=Cc1ccc(-c2ccc(Cl)cc2Cl)o1 | 3 | 8
Cc1ccc(OCC(=O)Nc2nnc(C3CC(=O)N(c4ccccc4)C3)o2)cc1 (configuration not stated) | -2 | 22
C[C@@H]1CC=C[C@H]2[C@H]1C(=O)N(Cc1ccccc1)[C@H]2c1ccc(C(F)(F)F)cc1 | -2 | 91*
CC1CN2C=NC(N3CCN(C(=O)Nc4cccc(C(F)(F)F)c4)CC3)=CC2=N1 (configuration not stated) | 2 | 4
N/C(=N\OC(=O)Cc1ccc(Cl)cc1)c1ccncc1 | -10 | i
Cc1sc(-c2ccn[nH]2)cc1NC(=O)c1cccc(N(C)C)c1 | -2 | 87*

Source: PubChem BioAssay
